About 83,000 compounds went through this panel and 20% of them were active in at least one assay; those are over-represented in the sample as a whole.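 Single-dose data. Exposure time 48 hours. Values below 10 considered active.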 Unmarked numbers belong to inactive results. Activity calls are given as the source filed them.

The results in this text go back to PubChem BioAssay (NCI).

Test in all cases: NCI-60 one-dose screen, 48 h (100 = growth as untreated, 0 = no growth, -100 = all killed)
The test system of test [1] is HCT-15 colon. The note with it: 10 µM unless noted.
Test [2] concerns HT29 colon. Particulars: 10 µM unless noted.
Test [3] has as its system SNB-75 CNS. Particulars: 10 µM unless noted.
Test [4] has as its system SNB-19 CNS. Particulars: 10 µM unless noted.
Test [5] has as its system U251 CNS. Particulars: 10 µM unless noted.
The subject of test [6] is PC-3 prostate. Particulars: 10 µM unless noted.
The subject of test [7] is SK-MEL-5 melanoma. Particulars: 10 µM unless noted.
In test [8] the test system is UACC-62 melanoma. The note with it: 10 µM unless noted.
For test [9], the system named is LOX IMVI melanoma. The note with it: 10 µM unless noted.
Test [10] concerns SK-MEL-28 melanoma. The note with it: 10 µM unless noted.
For test [11], the system named is SK-MEL-2 melanoma. Particulars: 10 µM unless noted.
Test [12] relates to EKVX NSCLC. Particulars: 10 µM unless noted.
In test [13] the test system is SN12C renal. Particulars: 10 µM unless noted.
The subject of test [14] is UO-31 renal. Particulars: 10 µM unless noted.
In test [15] the test system is TK-10 renal. The note with it: 10 µM unless noted.
The subject of test [16] is ACHN renal. Particulars: 10 µM unless noted.
The subject of test [17] is CAKI-1 renal. The note with it: 10 µM.
The subject of test [18] is A498 renal. Particulars: 10 µM unless noted.
Test [19] has as its system CCRF-CEM leukemia. The note with it: 10 µM unless noted.
The subject of test [20] is MOLT-4 leukemia. Particulars: 10 µM unless noted.

On to `Oc1ccc(CSc2nnc(-c3ccc(Oc4ccccc4)cc3)o2)c2cccnc12`, for which the growth was 9.07% (active) in test [1]; 94.4% in [2]; -25.3% (active) in test [3]; 17.3% in test [4]; -4.12% (active) in test [5]; 20.4% in test [6]. The growth was 16.6% in [7]; 22.6% in test [8]; 19.8% in test [9]; 52.2% in test [10]; 39.9% in test [11]; 23.6% in test [12]. The growth is 23.8% in test [13]; 2.75% (active) in test [14]; 34.8% in test [15]; -2.93% (active) in [16]; 60.3% in test [17]; 78.9% in [18]. Moreover, the growth in test [19] was 16%; in test [20], 26.9%.
For `COc1ccc(-c2nn(-c3ccccc3)cc2/C=C/C(=O)c2ccc(NC(=O)CCCCCCC(=O)NO)cc2)cc1`, the growth in [1] is 80.5%; in test [2] it was 94.4%; in test [3] it was 96.6%; in test [4], 106%; in test [5], 106%; in test [6], 95.8%. Also, the growth in [7] was 101%; in [8], 94.9%; in [9], 90.4%; in test [10], 113%; in test [11], 109%; in test [12] it was 97.2%. Moreover, the growth was 92.7% in test [13]; 93.7% in [14]; 107% in test [15]; 111% in [16]; 81.9% in [17]; 68.4% in test [18]. The growth was 92.5% in [19] and 70.3% in [20].
With `Cn1c(SC(C(=O)Nc2ccc(F)cc2)c2ccccc2)nc2ccccc2c1=O` (stereo not given), the growth in test [1] was 102%; in test [2], 107%; in [3], 91.3%; in [4] it was 98.9%; in test [5] it was 103%; in [6], 95.8%. In addition, the growth is 104% in test [7]; 95.2% in [8]; 102% in test [9]; 114% in test [10]; 104% in test [11]; 100% in [12]. Further, the growth was 99.1% in test [13]; 88.1% in test [14]; 99.1% in [15]; 109% in test [16]; 99.3% in test [17]; 98.8% in test [18]. For the same compound, the growth is 102% in test [19] and 101% in [20].
As for `Cc1ccc(C2CC(c3ccc(Nc4nc(NCCO)nc(Nc5ccc(Cl)cc5)n4)cc3)=Nc3c(N)nc(N)nc3N2)cc1` (stereo not given), the growth in test [1] is -81.7% (active); in [2], -90.8% (active); in test [3] it was 112%; in test [4], -90.3% (active); in test [5], -96.8% (active); in [6], -32.7% (active). In addition, the growth is 67.5% in test [7]; 107% in test [8]; -93.9% (active) in [9]; 110% in test [10]; 99% in test [11]; 33.1% in [12]. The growth is -65.8% (active) in test [13]; -91.6% (active) in test [14]; -84.5% (active) in test [15]; -36.6% (active) in test [16]; -9.94% (active) in test [17]; 77.9% in test [18]. Besides, the growth is -23.2% (active) in test [19] and -29.3% (active) in test [20].
On to `O=C(Nc1ccc(-c2nc(-c3cccc(O)c3)c(-c3ccnc(Br)c3)[nH]2)cc1)c1ccccc1`, for which the growth in test [1] is 7.12% (active); in test [2], 12.2%; in test [3], -2.13% (active); in test [4], 23.3%; in [5] it was 20.8%; in test [6], 6.14% (active). For the same compound, the growth is -67% (active) in test [7]; 22.1% in test [8]; 3.27% (active) in [9]; 34.2% in [10]; 10.3% in test [11]; 26.7% in test [12]. Moreover, the growth in test [13] was 35%; in test [14], 1.13% (active); in [15] it was 49%; in [16], 16.5%; in test [17], 11.3%; in test [18], -11.4% (active). Moreover, the growth was 3.66% (active) in test [19] and -15.8% (active) in test [20].
In the case of `Cn1c2ccccc2c2c3c(c4c5ccc(Br)cc5oc4c21)C(=O)N(O)C3=O`, the growth in [1] is 74.6%; in test [2], 86.6%; in [3], 54.3%; in [4], 69.5%; in test [5], 60.5%; in test [6], 65.8%. Besides, the growth was 75.6% in [7]; 49.2% in test [8]; -88.8% (active) in test [9]; 105% in [10]; 98.6% in [11]; 96.6% in [12]. For the same compound, the growth was 92.7% in test [13]; -91.6% (active) in test [14]; 101% in test [15]; 69.5% in test [16]; 40.4% in [17]; -6.15% (active) in test [18]. Moreover, the growth was 14.6% in [19] and 7.13% (active) in [20].
On to `NS(=O)(=O)c1ccc(Nc2nc(N/N=C/c3ccc([N+](=O)[O-])cc3)nc(Nc3ccccc3)n2)cc1`, for which the growth in test [1] is 86.5%; in test [2], 24.6%; in test [3], 45.4%; in test [4] it was 20.4%; in test [5], 18.2%; in test [6] it was 50.2%. In addition, the growth in test [7] is 32.3%; in test [8], 45.1%; in test [9], -20.6% (active); in test [10], 35.2%; in [11] it was 18.2%; in test [12] it was 83.7%. In addition, the growth in [13] was 27.4%; in test [14] it was 81.9%; in [15], 93.8%; in test [16], 82.6%; in test [17], 50.6%; in test [18], 18.5%. Also, the growth in test [19] is 11.8%; in [20], 11.9%.
Take `COc1cc(C2CC(c3ccc(Nc4nc(NCCO)nc(Nc5ccc(Cl)cc5)n4)cc3)=Nc3c(N)nc(N)nc3N2)cc(OC)c1OC` (stereo not given): the growth in [1] was 54.2%; in test [2], 60.9%; in [3] it was 91.4%; in test [4], 47.1%; in test [5], 38.7%; in test [6] it was 41.9%. Further, the growth in test [7] is 53.4%; in test [8], 77.6%; in test [9], 53.1%; in test [10], 96.4%; in test [11], 75.9%; in test [12], 109%. In addition, the growth in [13] was 49.9%; in [14] it was 85.1%; in test [15], 95.8%; in test [16] it was 79.3%; in test [17], 53.8%; in test [18], 99.8%. In addition, the growth was 23.8% in test [19] and 19.9% in test [20].
